From ChEMBL document CHEMBL3988442, “University of Dundee, Small-Polar-MMV Screening Library” (2021) come the findings set out here.

Out of some 66,000 compounds screened, about 960 (1.5%) showed an effect of 50% or more. Shown is part of a subset that was picked to be rich in strong results.

The subject of this assay is Trypanosoma brucei. Description: Trypanosoma brucei 72 hour study. The assay is classed as functional, organism-based. On the set-up: scale not given: in the data most compounds retested in dose-response had high values.

With `CN1CC2(CCCN(Cc3nnc(-c4ccccc4)o3)CC2)OC1=O` (stereo unspecified), the “Percent Effect” value (30 µM, 30.03 µM) is given as -20.69%. Consider `CCN(CC)C(=O)c1nnn(Cc2ccccc2)c1OC`, for which, where the note is “30 µM, 30.03 µM”, the “Percent Effect” value was 61.55%. Take `CCNC(=O)c1nnn(Cc2ccccc2)c1OC`: the “Percent Effect” value (30 µM, 30.03 µM) amounted to 40.11%. On to `COCCNC(=O)c1nnn(Cc2ccccc2)c1OC`, for which, under “30.3 µM, […]”, the “Percent Effect” value is 3.67%. As to `CCc1nnc(SC2CCCN(c3cccc(F)c3)C2=O)n1C` (stereo unspecified), the “Percent Effect” value (30 µM, 30.03 µM) was -37.32%.

Take `CCOCC1CN(CCN(C)C)Cc2cnn(CC3CCCC3)c21.O=C(O)C(F)(F)F.O=C(O)C(F)(F)F` (stereo unspecified): under “30 µM, 30.03 µM”, the “Percent Effect” value is -10.76%. As to `Cc1ccc(C(=O)N2CC[C@@H](N(C)C)[C@@H]2Cc2cnn(C)c2)cn1.O=C(O)C(F)(F)F.O=C(O)C(F)(F)F`, for the setting “30.3 µM, […]”, the “Percent Effect” value is reported as -478.3%.

`CC(=O)c1ccc(N2CCCC(CO)(CCOc3ccccc3)C2)nc1` (stereo unspecified): the “Percent Effect” value (30 µM, 30.03 µM) is listed as 71.93%. On the same count and under the same terms, the value for `N#Cc1cccc(N2CCCC(CO)(CCOc3ccccc3)C2)n1` (stereo unspecified) was -42.71%; that for `CC(=O)c1ccc(N2CCCC(CO)(CCc3ccccc3)C2)nc1` (stereo unspecified) was 50.39%. Still for that read-out and setting: under `CC(=O)c1ccc(N2CCC(CO)(CCOc3ccccc3)CC2)nc1` stands 16.6%; under `OCC1(CCOc2ccccc2)CCCN(c2ccc(Cl)cn2)C1` (stereo unspecified), -34.7%; under `N#Cc1ccc(N2CCCC(CO)(CCOc3ccccc3)C2)nc1` (stereo unspecified), -38.44%.

As for `CC(=O)c1ccc(N2CCCC(CO)(Cc3ccccc3F)C2)nc1` (stereo unspecified), where the note is “30 µM, 30.03 µM”, the “Percent Effect” value was -24.14%. On the same count and under the same terms, the value for `Nc1nccc(N2CCCC(CO)(CCOc3ccccc3)C2)n1` (stereo unspecified) was 82.96%; that for `CC(=O)c1ccc(N2CCCC(CO)(Cc3ccccc3C)C2)nc1` (stereo unspecified) was -6.304%. Regarding `O=C(O)C(F)(F)F.O=C1CCCN1Cc1ncn2c1CN(C(=O)N1CCCC1)CCC2`, the “Percent Effect” value (30.3 µM, […]) is on record as -52.13%.

As for `Cc1occc1C(=O)N1CCC2(CCCN(c3ncc(F)cn3)C2)C1.O=C(O)C(F)(F)F` (stereo unspecified), the “Percent Effect” value (30.3 µM, […]) was -25.24%. Regarding `O=C(NCCCNc1ccc(C(F)(F)F)cn1)c1ccc2c(c1)OCO2`, the “Percent Effect” value (10 µM) is -42.23%. Regarding `Cc1ncc2c(n1)CN(c1ncnc3[nH]ccc13)CC2`, under “30 µM, 30.03 µM”, the “Percent Effect” value is reported as -13.69%. The same measure, in the same setting: the value for `CC1=CC[C@@H]2CN(C(=O)c3ccc(-c4cc[nH]n4)cc3)C[C@@H]2C1` was 55.2%; that for `COc1cccc(-c2nc(C)c(C(=O)N[C@@H](CCSC)C(=O)O)s2)c1` was -41.8%.

On to `CCN(CC)S(=O)(=O)c1ccc(CNC(=O)N2CCCCCC2)cc1`, for which the “Percent Effect” value (30 µM, 30.03 µM) is listed as 27.66%.

In the case of `O=C(NCC1CCOCC1)[C@H]1C[C@@H]2CCN(c3nncs3)C[C@@H]2O1.O=C(O)C(F)(F)F`, the “Percent Effect” value (30.3 µM, […]) is -23.29%. `CCS(=O)(=O)c1ccccc1N1CCC(NC(=O)c2ccc[nH]2)CC1`: the “Percent Effect” value (30 µM, 30.03 µM) was determined as 54.24%. Take `Cc1nc[nH]c1CN(Cc1ccccc1)C1CC(C)(C)NC(C)(C)C1.O=C(O)CC(O)(CC(=O)O)C(=O)O`: the “Percent Effect” value (30.3 µM, […]) was 9.969%. On to `CCS(=O)(=O)N1Cc2ccccc2CC1C(=O)OCc1cc(C)no1` (stereo unspecified), for which the “Percent Effect” value (30 µM, 30.03 µM) amounted to -34.32%. The same measure, in the same setting: the value for `Cc1cc(C(=O)NCc2cc(C)oc2C)no1` was -30.84%. Take `O=C(Nc1cccnc1)[C@@H]1CCO[C@@H]2CCN(Cc3cccnc3)C[C@@H]21.O=C(O)C(F)(F)F.O=C(O)C(F)(F)F.O=C(O)C(F)(F)F`: the “Percent Effect” value (30 µM, 30.03 µM) is reported as -27.43%. For the compound `CSc1ccc(-c2nc(CN3C[C@@H](C)NC[C@@H]3C)c(C)o2)cc1`, the “Percent Effect” value (30.3 µM, […]) is listed as 65.6%. The same measure, in the same setting: the value for `CN1CCC(c2n[nH]cc2-c2ccnc(N)c2)C1` (stereo unspecified) was -5.978%; that for `Cc1cc(F)ccc1S(=O)(=O)NCC(O)c1cccn1C` (stereo unspecified) was 2.147%; that for `CCS(=O)(=O)N1CCC2(CC1)CN(CC1CCOC1)c1ccccc12.O=C(O)C(F)(F)F` (stereo unspecified) was 14.83%. With `Cc1nc(C2(O)CCCNCC2)sc1CCOc1ccc(F)cc1.Cl` (stereo unspecified), for the setting “30.3 µM, […]”, the “Percent Effect” value stood at 73.77%.

Consider `CC(=O)N1CCN(C(=O)c2cnc(OC(C)C)c(Cl)c2)CC1`, for which, for the setting “30.3 µM, […]”, the “Percent Effect” value is reported as -3.997%. In the case of `Cc1ccc(-c2cc(C(F)(F)F)nc(N3CCOCC3)n2)s1`, the “Percent Effect” value (30 µM, 30.03 µM) is recorded as -24.17%.

Take `CC1=N[C@@]2(CC[C@@H]3CN(Cc4ccccc4)C[C@@H]32)C(=O)N1CC1CC1.O=C(O)C(F)(F)F`: the “Percent Effect” value (30.3 µM, […]) is -40.35%.

Regarding `O=C(CC1CC1)NCc1cn2c(n1)CN(CC1CC1)CC2.O=C(O)C(F)(F)F`, the “Percent Effect” value (30 µM, 30.03 µM) is given as 14.47%. For `O=C(N1CCCC1)N1C[C@H]2CCC[C@@]2(COCc2ccccn2)C1.O=C(O)C(F)(F)F`, the “Percent Effect” value (30.3 µM, […]) is 8.939%. Regarding `Cc1ccc(C)c(CSc2nnc(C(N)C(C)C)o2)c1.Cl` (stereo unspecified), the “Percent Effect” value (30 µM, 30.03 µM) is listed as -51.12%. Still for that read-out and setting: the value for `COc1cccc(-c2noc(-c3ccc(NCC4CC4)nc3)n2)c1OC` was 64.24%. On to `O=C(Nc1cnccn1)[C@@H]1COC[C@H]2CN(C3CCC3)C[C@H]21.O=C(O)C(F)(F)F`, for which the “Percent Effect” value (30 µM, 30.03 µM) was -9.316%. Still for that read-out and setting: under `FC(F)(F)Oc1ccc(-c2c[nH]c([C@@H]3COCCN3)n2)cc1` stands 62.77%. Turning to `CCN1CCC(NC(=O)c2ccc(F)cc2I)CC1`, for the setting “30 µM, 30.03 µM”, the “Percent Effect” value is given as 29.33%.

Take `CCOCC(=O)N1C[C@@H]2COC[C@]2(c2nc(C)no2)C1`: under “30.3 µM, […]”, the “Percent Effect” value was -76.29%. Regarding `O=C1CCC2(CCN(Cc3cscn3)CC2)CN1[C@H]1CC[C@H](O)CC1`, the “Percent Effect” value (30 µM, 30.03 µM) is reported as -1.213%.
